Most compounds without a hit are left out; they make up all but 3.4% or so of the library.
HIF-2a block: HIF-2a reporter inhibitors, primary screen, luminescence, 786-0 RCC cells; 786-0 RCC cells HIF-2a reporter, luciferase luminescence, overnight; inhibition, % at 18.8 µM; actives 0.72% (n = 360,000); AID 624352, 2012;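 active = inhibition of the luminescence signal of 40% or more relative to plate controls, in a single-dose primary screen at 18.75 µM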
TROY signal inh: inhibitors of TROY-driven NF-kB signaling, primary screen, Q293 LMP1-TROYcd cells, NF-kB luciferase, uHTS; AID 1347056, 2019; Q293 LMP1-TROYcd NF-kB luciferase reporter, 4 h; actives 0.98% (n = 360,000); inhibition, % at 10 µM;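 active = compounds whose plate-normalised and pattern-corrected inhibition of the luciferase reporter signal at the single screening dose is 50% or more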
EBV LMP1 NFkB: EBV LMP1-driven NF-kappaB luciferase reporter inhibitors, primary screen, cell-based, luminescence, single point; LMP1-induced NF-kappaB luciferase reporter cells; inhibition, % at 12.5 µM; actives 0.69% (n = 350,000); AID 504558, 2011; in the data active = inhibition above about 41%;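 also: 0% = neutral control wells and 100% = reference inhibitor control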
Shn3 inh set2: reduction of Shn3 3'UTR firefly luciferase signal, primary screen, Schnurri-3 inhibitor project, cell-based, Clone20 osteoblasts, set 2; Clone20 osteoblast Shn3 3'UTR firefly luciferase, 24 h; inhibition, % at 12.5 µM; actives 0.52% (n = 360,000);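 active = mean inhibition of at least 75% with every replicate also reaching 75%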;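 also: 0% = median of neutral control wells and 100% = pilot-screen positive control compound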
TWEAK-Fn14 inh: inhibitors of TWEAK-Fn14 signaling, primary screen, luciferase reporter cells, uHTS. TWEAK-stimulated Fn14 reporter cells, luciferase luminescence, 8 h. inhibition, % at 10 µM. actives 2% (n = 360,000). AID 1159606, 2016; in the data active = inhibition above about 50%
MITF TRPM1 inh: inhibitors of MITF-dependent TRPM1 promoter reporter, primary screen, cell-based, SK-MEL-5, single point, luciferase | SK-MEL-5 TRPM1 promoter luciferase, 24 h | inhibition, % at 12.5 µM | actives 0.83% (n = 330,000);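 active = mean inhibition across replicates of 60% or more, whatever share of single replicates reaches that level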
* marks the source's active call; other numbers are inactive results; / = no result given.

SMILES	HIF-2a block	TROY signal inh	EBV LMP1 NFkB	Shn3 inh set2	TWEAK-Fn14 inh	MITF TRPM1 inh
O=C(NCCCN1CCOCC1)/C(=C/c1ccco1)NC(=O)c1ccccc1	13	2	0	-1	0	0
Cc1cc(C)nc(Nc2nc3ccccc3o2)n1	-112	-31	-12	-30	-17	-22
O=[N+]([O-])c1c(Nc2ccc(O)cc2)cc(N2CCOCC2)c2nonc12	36	-12	2	-1	-47	15
Cc1cc(C)c(CN2CCN(C(=O)Cn3ccc(N)nc3=O)CC2)c(C)c1	9	-23	-4	-6	5	-3
COc1ccc(CCn2c(N)c(C(=O)NCc3ccco3)c3nc4ccccc4nc32)cc1OC	-6	35	-1	-8	43	11
CC1Oc2ccccc2C=C1/C=N/NC(=O)[C@@H](C)NC(=O)OC(C)(C)C (stereo partly specified)	13	66*	-33	8	26	8
Cc1nn(C)c(C)c1C1Nc2ccccc2C(=O)N1O (stereo unspecified)	-3	-40	-5	-10	-9	-2
COc1cccc(C=Nc2ccc3c(c2)OCCO3)c1O	12	68*	-8	54	80*	15
COC(=O)C=CSC(=S)C1CCCC1=N (stereo unspecified)	-197	-14	-11	-32	1	/
CCOc1cc(/C=N/N2CCN(Cc3ccccc3)CC2)ccc1O	14	5	45*	-32	-1	3
O=C(CN1C(=O)C2C3C=CC(C3)C2C1=O)NCCC1=CCCCC1 (stereo unspecified)	-42	-23	76*	7	-2	-3
O=C1CS/C(=N\c2ccccn2)N1C1CCCCC1	-2	9	3	15	53*	-9
CCOc1ccc(-c2[nH]ncc2-c2ccc(OC)c(OC)c2)c(O)c1	28	29	0	-12	29	-3
O=c1c2ccccc2sc2ccc(NCCCN3CCOCC3)cc12	-257	-43	-18	-106	-50	-73
C[C@@H]1CN([C@H](C)CO)C(=O)CCCn2cc(nn2)CO[C@H]1CN(C)C(=O)C1CCCCC1	4	-9	/	1	2	/
COc1ccc(C2=C(CN(C)C)C(c3ccccc3)c3ccccc3O2)cc1 (stereo unspecified)	20	4	78*	-1	3	8
Cc1ccc(Cl)cc1N1CCN(C(=O)c2cc3c(=O)[nH]c4ccccc4c3n2C)CC1	1	-5	33	8	-15	64*
COc1ccccc1NC(=O)CCCC(=O)OCC(F)(F)C(F)F	-13	2	-6	-6	63*	7
COc1cccc(S(=O)(=O)NCc2ccc(C(=O)Nc3cccc(Cl)c3)cc2)c1	12	48	-8	19	60*	8
CCN(CC)c1ccc(NC2=C(Cl)C(=O)c3ccccc3C2=O)cc1	96*	-6	80*	97*	57*	92*
CC(C)c1ccc(O)c(=O)cc1	0	6	/	41	12	/
COc1ccccc1OCc1ccc(C(=O)NN)cc1	2	6	9	7	-9	12
O=C(c1ccccc1)c1c[nH]cc1-c1ccccc1	7	-2	-2	0	13	-21
Cc1ccc(S(=O)(=O)N2C[C@H]3[C@H]4C(=O)N(c5ccccc5)C(=O)[C@H]4C[C@H](OC(=O)NC4CCCC4)[C@@]3(O)C2)cc1	-2	4	-2	5	-22	/
CC(=O)c1c[nH]c(C(=O)Nc2ccc(N3CCCCCC3)cc2)c1	-47	22	7	2	69*	10
COc1cccc(C2=CC(=O)CC(C)(C)C2)n1	12	13	6	11	42	1
Cc1cccc(S(=O)(=O)Nc2nc3ccccc3nc2Nc2ccc3c(c2)OCO3)c1	0	64*	12	10	42	3
O=C(Nc1cccc(C(F)(F)F)c1)Oc1ccc(Cl)c2cccnc12	-32	48	11	51	74*	11

Compound activity from PubChem BioAssay.
